Compound activity as filed in PubChem BioAssay.
Compounds with a hit are over-represented: about 3.2% of the library has one in this group of screens.
YjeE inh: inhibitors of E. coli YjeE (TsaE); AID 605; Potency, µM; 0.05% of 71,000 active; purified YjeE enzyme, qHTS inhibition assay; P0AF67
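Fluorescence polarization of a BODIPY Texas Red–ADP probe (2 uM) bound to purified YjeE (10 uM) was read after 15 min room-temperature incubation with compounds. Loss of polarization marks inhibitors; ADP serves as titrated control.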
Pol III holo inh: DNA polymerase III holoenzyme inhibition. reconstituted DNA polymerase III holoenzyme replication, biochemical. Potency, µM (titrated, usually from 57.1 µM), for inactives: at the highest dose activity change, negative = inhibition. 0.25% of 71,000 active. AID 603; further: potency means the concentration at half of the fitted maximal effect; on the % scale 0 is the no-effect control and ±100 the full control effect
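Reconstituted *E. coli* holoenzyme (0.35 nM Pol III, 1 nM beta, 154 nM SSB, 2 nM primase) was preincubated with compound for 15 min at RT. Synthesis on 1.4 nM ssM13Gori ran 35 min, then was stopped with PicoGreen/EDTA and read as dsDNA fluorescence.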
BRCT PPI red: BRCT-phosphoprotein interaction inhibition (red fluorophore) | BRCT-phosphopeptide binding, red fluorescence polarization | Potency, µM (top dose mostly 76.9 µM), inactives show at the highest dose activity change, negative = inhibition, actives largely listed as inhibitors | 0.03% of 75,000 active | AID 892; further: on the % scale 0 is the no-effect control and ±100 the full control effect
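Fluorescence polarization: 100 nM His-tagged BRCA1 BRCT with 100 nM TAMRA-labelled phospho-BACH1 decapeptide, phosphate buffer pH 7.3 with 150 mM NaCl, DTT, 0.01% Tween 20; 12 min RT. Binding inhibition seen as FP decrease.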
TSHR agonist: activates the human thyroid stimulating hormone receptor | Potency, µM (series often up to 57.1 µM), for inactives: top-dose activation, hits mostly activators | P16473 | 0.48% of 73,000 active | HEK293-CNG-TSHR cells (CNG channel as cAMP sensor), membrane potential dye, cAMP; active means well fitted activation curve with a large enough effect in the main read-out, with a control signal flat, not every such curve was filed as active; inconclusive means small, poorly fitted or top-dose-only effect, or a change in a side signal; inactive means no such curve, though single readings can be large or run the other way; % of control where 0% means no effect;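 further: the control signal comes from parental cells without the receptor; potency means the concentration at half of the fitted maximal effect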
Target sequence (P16473 whole entry, looked up): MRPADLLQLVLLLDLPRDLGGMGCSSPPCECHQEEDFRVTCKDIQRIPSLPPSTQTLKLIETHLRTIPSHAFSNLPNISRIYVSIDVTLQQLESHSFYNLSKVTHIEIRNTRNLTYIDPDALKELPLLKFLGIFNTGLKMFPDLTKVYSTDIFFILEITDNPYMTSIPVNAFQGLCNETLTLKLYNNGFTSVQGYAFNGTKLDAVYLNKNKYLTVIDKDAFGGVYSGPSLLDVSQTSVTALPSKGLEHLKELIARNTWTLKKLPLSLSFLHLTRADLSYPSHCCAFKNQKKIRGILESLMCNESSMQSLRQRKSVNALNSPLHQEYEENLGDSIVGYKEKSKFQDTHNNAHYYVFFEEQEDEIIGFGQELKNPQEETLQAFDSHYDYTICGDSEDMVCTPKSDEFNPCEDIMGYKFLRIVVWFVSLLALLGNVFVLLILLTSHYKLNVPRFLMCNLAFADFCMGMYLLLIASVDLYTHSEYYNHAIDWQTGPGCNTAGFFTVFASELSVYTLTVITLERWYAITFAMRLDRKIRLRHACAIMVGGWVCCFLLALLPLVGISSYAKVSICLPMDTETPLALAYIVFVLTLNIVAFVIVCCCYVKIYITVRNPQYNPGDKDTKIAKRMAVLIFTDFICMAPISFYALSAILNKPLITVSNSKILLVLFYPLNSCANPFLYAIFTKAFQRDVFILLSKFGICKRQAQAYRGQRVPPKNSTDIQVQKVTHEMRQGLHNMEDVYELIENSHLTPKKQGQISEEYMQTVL
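HEK 293 cells stably expressing TSHR and a modified CNG channel, with CNG-only parental cells as counterscreen, were preloaded 60 min at room temperature with membrane potential dye containing 100 uM RO 20-1724. Compound exposure was 30 min, and depolarization was read as fluorescence at 590 nm.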
HEK293 cAMP ctrl: raises cAMP in parental HEK293 cells, TSHR agonist counter-screen; parental HEK293 CNG cAMP sensor, membrane potential fluorescence; Potency, µM (highest dose often 57.1 µM), inactives show at the highest dose activation, actives largely listed as activators; 2.5% of 73,000 active; AID 938; further: potency means the concentration at half of the fitted maximal effect; % of control where 0% means no effect; nearly all actives have a fitted effect of over 55% in size
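Parental HEK 293 cells stably expressing a modified CNG channel (no TSHR) report cAMP rise as membrane depolarization. Membrane potential dye with 100 uM RO 20-1724 was loaded for 60 min at room temperature, then compound added for 30 min; fluorescence read at 590 nm.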
BRCT PPI green: BRCA1 BRCT-phosphoprotein interaction inhibition | P38398 | BRCA1 BRCT-phosphopeptide binding, green fluorescence polarization | Potency, µM (titrated, usually from 76.9 µM), for inactives: top-dose activity change, negative = inhibition, actives largely listed as inhibitors | 0.05% of 75,000 active | AID 875;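 further: potency means the concentration at half of the fitted maximal effect; plate controls were peptide without protein for full effect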
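Fluorescence polarization: His-tagged BRCT (~35 kDa BRCA1 C-terminus, 250 nM) bound to 100 nM fluorescein-labeled phosphorylated 10-aa BACH1 peptide, pH 7.3 phosphate buffer with DTT and Tween 20. Compounds incubated 12 min at room temperature; inhibition read as lowered polarization.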
Active calls of the source: *; i = inactive; u = inconclusive; x = not tested or not shown; [ ] = another dose, or the depositor's remark. Unless noted, the call rests on the fitted dose curve; in most records, active means well fitted curve in the direction sought with a large enough effect; inconclusive means small, poorly fitted or top-dose-only effect, or another doubt; inactive means no such curve, though single readings can be large; an effect the other way counts as inactive or inconclusive.

SMILES	YjeE inh	Pol III holo inh	BRCT PPI red	TSHR agonist	HEK293 cAMP ctrl	BRCT PPI green
CNc1ncnc2ccc(-c3ccccc3CN(C)C)cc12	i	-10%	2%	11%	6%	1%
Cc1occc1-c1nnc(SCC(=O)Nc2ccc(F)cc2)n1Cc1ccccc1	i	-2%	-1%	u	u	-1%
O=C1CC2CS(=O)(=O)CC2N1c1ccc(Oc2ccccc2)cc1 (configuration not stated)	i	-8%	1%	-4%	-1%	-1%
Cc1ccc(S(=O)(=O)N2CCCCC2C(=O)NCc2ccco2)cc1 (configuration not stated)	i	-2%	1%	16µM*	3%	-2%
Cn1c(C(=O)OC(C(=O)NC2CCCCC2)c2ccncc2)cc2sccc21 (configuration not stated)	i	-4%	0%	u	16µM*	1%
O=c1c2ccccc2nnn1CSc1nc2cc(Cl)ccc2c(=O)n1Cc1ccco1	i	-7%	3%	u	2µM*	-2%
Nc1nonc1-c1nc2ccccc2n1CC(=O)N1CCN(c2ccc(F)cc2)CC1	i	-3%	1%	u	25µM*	0%
CCc1ccccc1NC(=O)CSC1=C(C#N)C(c2ccc3c(c2)OCO3)C2=C(CCCC2=O)N1 (configuration not stated)	i	1%	-2%	11%	8%	-1%
COc1cc(C2CC(=O)C=C(O)C2)cc(OC)c1OC (configuration not stated)	i	-2%	1%	x	3%	-2%
Cc1ccc(C2NC(=O)c3c(sc4c3CCN(C)C4)N2)o1 (configuration not stated)	i	-7%	-3%	-1%	4%	8%
O=C(NCc1ccco1)C1CCCN(S(=O)(=O)c2ccc(-n3cnnn3)cc2)C1 (configuration not stated)	i	-7%	0%	u	20µM*	-1%
C=CCNC(=O)CN1CCC(O)(c2ccc(F)cc2)CC1	i	-2%	-2%	u	u	0%
CN(Cc1ccco1)c1nc(-c2ccccc2C(F)(F)F)nc2ccccc12	i	0%	1%	u	10µM*	-2%
Cc1ccc(CC(=O)N2CCC(c3nc4c(nnn4Cc4ccccc4)c(=O)[nH]3)CC2)cc1	i	0%	0%	1%	8%	1%
CCOC(=O)c1c(NC(=O)CN2CCCCC2)sc2c1CCN(C(=O)OCC)C2	x	x	0%	u	7.9µM*	4%
c1ccc2c3c(cc(N4CCOCC4)c2c1)OC1(N2CCOCC2)CCCCC1O3 (configuration not stated)	i	-5%	2%	x	11%	-1%
CCOC(=O)C1CCN(C2CC(=O)N(c3ccc(OCC)cc3)C2=O)CC1 (configuration not stated)	i	-5%	2%	17%	13%	-1%
COc1cc(NC(=O)CSCc2cnn(-c3ccccc3)c2-n2cccc2)cc(OC)c1	i	1%	0%	23%	11%	-2%
O=C(C1Cc2ccccc2CN1S(=O)(=O)c1ccc(F)cc1)N1CCCCCC1 (configuration not stated)	i	-5%	0%	u	u	-2%
COC(=O)c1ccc(CSc2nc3ccccc3c(=O)n2Cc2ccco2)o1	i	9%	0%	u	7.9µM*	-1%
COC(=O)c1ccc(CSc2nc(-c3ccccc3)cs2)o1	i	-2%	0%	u	40µM*	0%
C=C(C)COc1ccc2c3c(c(=O)oc2c1OCC(=C)C)CCC3	i	-6%	0%	u	25µM*	8%
Cc1ccc2[nH]c(=O)c(CN(CCCN3CCOCC3)Cc3nnnn3C3CCCC3)cc2c1	i	-3%	0%	11%	10%	-2%
CCCC[C@@H]1C[C@H]1C(NC(=O)c1ccccc1)c1ccccc1C(F)(F)F (some centres not stated)	i	-4%	0%	u	u	4%
COCCNc1nnc(SCC(=O)N2CCN(S(=O)(=O)c3ccccc3)CC2)s1	i	-4%	1%	11%	0%	-1%
COc1cccc(-c2nc(NCc3ccccc3)c3ccccc3n2)c1	i	2%	0%	u	32µM*	0%
COC(=O)c1ccc(CSc2nnc(NCc3ccccc3)s2)o1	i	-1%	0%	6%	17%	1%
